# Results taken from patent publication US20060069055, “Delivery of polynucleotides” (published 2006).
# Biological target: NF-kB p65/p50 heterodimer (Homo sapiens, UniProt Q04206;P19838 Q04206:1-551,P19838:1-433)
# Assay: EMSA; competition against labelled probe 113/114
# Settings: protein: extract; tags: nuclear extract of LPS-stimulated THP-1 cells; dsDNA, one strand shown; PS at the 4 most 3' linkages of both strands
# Text: The EMSA assay was employed to characterize oligonucleotide decoys for the NF-κB transcription factor. […] Using the above modified oligonucleotides to compete for binding for the above-mentioned NF-κB family members, it was possible to compare the binding affinity of these oligonucleotides against the high affinity radiolabeled probe and each other. This assay has also enabled the design of a decoy which selectively binds particular members of the NF-κB family. By using increasing concentrations of various oligonucleotides, it was observed that, by deleting or changing targeted residues in the binding site, it was possible to specifically decrease the binding of the decoy molecule to p50/p50 homodimers, while retaining the affinity for p65/p50 and cRel/p50 heterodimers.
# The NF-κB gel shift assays (EMSA) were performed as follows. A double-stranded oligonucleotide containing a consensus NF-κB binding site (5′ […].GGC 3′) (SEQ ID NO: 26) was end-labeled with γ³²P-ATP using T4 Polynucleotide Kinase (Promega). […] The dried gels were imaged and quantitated using a Typhoon 8600 Phosphorlmager (Amersham) and ImageQuant software. […]
# NF-kB p65/p50 heterodimer, sequence (Q04206 whole entry, chain 1 of 2): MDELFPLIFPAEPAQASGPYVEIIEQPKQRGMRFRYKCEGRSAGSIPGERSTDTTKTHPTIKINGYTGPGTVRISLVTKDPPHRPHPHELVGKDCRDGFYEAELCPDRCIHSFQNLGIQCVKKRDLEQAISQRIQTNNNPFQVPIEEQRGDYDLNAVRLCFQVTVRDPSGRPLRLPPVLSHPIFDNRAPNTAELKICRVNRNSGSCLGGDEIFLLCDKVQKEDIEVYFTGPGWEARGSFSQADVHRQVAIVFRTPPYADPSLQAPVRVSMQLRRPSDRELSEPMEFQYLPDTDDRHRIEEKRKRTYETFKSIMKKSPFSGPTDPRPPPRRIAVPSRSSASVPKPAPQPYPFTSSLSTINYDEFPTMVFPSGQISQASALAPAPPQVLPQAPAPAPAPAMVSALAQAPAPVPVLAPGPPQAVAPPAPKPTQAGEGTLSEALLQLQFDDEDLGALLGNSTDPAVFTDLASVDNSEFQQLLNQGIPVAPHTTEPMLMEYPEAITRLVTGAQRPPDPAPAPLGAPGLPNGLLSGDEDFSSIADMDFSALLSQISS
# NF-kB p65/p50 heterodimer, sequence (P19838 1-433, chain 2 of 2): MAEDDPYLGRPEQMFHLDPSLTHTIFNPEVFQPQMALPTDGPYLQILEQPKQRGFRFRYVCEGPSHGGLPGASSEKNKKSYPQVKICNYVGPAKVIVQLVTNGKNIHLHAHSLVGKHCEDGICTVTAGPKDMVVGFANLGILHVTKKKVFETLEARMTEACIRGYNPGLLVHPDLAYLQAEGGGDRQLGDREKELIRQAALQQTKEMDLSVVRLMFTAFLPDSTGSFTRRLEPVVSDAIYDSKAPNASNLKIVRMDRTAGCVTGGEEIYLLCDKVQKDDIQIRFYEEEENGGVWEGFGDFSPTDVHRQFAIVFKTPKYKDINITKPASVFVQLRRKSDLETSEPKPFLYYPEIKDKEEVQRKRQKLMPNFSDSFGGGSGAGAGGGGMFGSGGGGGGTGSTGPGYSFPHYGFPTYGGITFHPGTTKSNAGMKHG
sequence,measurement,value
AGTTGAGGACTTTCCAGGC,IC50,85 fold molar excess
